# From the supplement of paper PMC8975748
# Counter-ions that a name gives are not always drawn. ± gives the standard deviation of the averaged measurements.
# How the values were obtained:
# [1] = tested on: Saccharomyces cerevisiae BY4741 SeMeCo community; assay: z-score of prototroph abundance vs DMSO median; higher = larger share of this subpopulation than in DMSO controls; conditions: 10 µM; 24 h; SM minimal medium; subpopulation (auxotrophy): Prototroph
# In short: (§1)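 Automated confocal microscopy of paraformaldehyde-fixed cells was used to follow a Saccharomyces cerevisiae BY4741 community carrying four plasmids, each restoring one auxotrophy and encoding a distinct fluorescent protein. The community was pre-grown overnight to OD600 1.0, diluted to 0.3, and added at 70 µl to 384-well plates acoustically predosed with library drugs (10 µM final) for 24 h of growth in minimal SM medium. Single-auxotroph fluorescent strains set thresholds and autofluorescence correction, and each subpopulation's abundance was scored as a z-score against the vehicle-well median.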
# [2] = tested on: Saccharomyces cerevisiae BY4741 SeMeCo community; assay: z-score of subpopulation abundance vs DMSO median, subpopulation auxotrophic for M; higher = larger share of this subpopulation than in DMSO controls; conditions: 10 µM; 24 h; SM minimal medium; subpopulation (auxotrophy): M
# In short: as §1
# [3] = tested on: Saccharomyces cerevisiae BY4741 SeMeCo community; assay: z-score of subpopulation abundance vs DMSO median, subpopulation auxotrophic for L; higher = larger share of this subpopulation than in DMSO controls; conditions: 10 µM; 24 h; SM minimal medium; subpopulation (auxotrophy): L
# In short: as §1
# [4] = tested on: Saccharomyces cerevisiae BY4741 SeMeCo community; assay: z-score of subpopulation abundance vs DMSO median, subpopulation auxotrophic for H; higher = larger share of this subpopulation than in DMSO controls; conditions: 10 µM; 24 h; SM minimal medium; subpopulation (auxotrophy): H
# In short: as §1
# [5] = tested on: Saccharomyces cerevisiae BY4741 SeMeCo community; assay: z-score of subpopulation abundance vs DMSO median, subpopulation auxotrophic for LU; higher = larger share of this subpopulation than in DMSO controls; conditions: 10 µM; 24 h; SM minimal medium; subpopulation (auxotrophy): LU
# In short: as §1
# [6] = tested on: Saccharomyces cerevisiae BY4741 SeMeCo community; assay: z-score of subpopulation abundance vs DMSO median, subpopulation auxotrophic for HU; higher = larger share of this subpopulation than in DMSO controls; conditions: 10 µM; 24 h; SM minimal medium; subpopulation (auxotrophy): HU
# In short: as §1
# [7] = tested on: Saccharomyces cerevisiae BY4741 SeMeCo community; assay: z-score of subpopulation abundance vs DMSO median, subpopulation auxotrophic for UM; higher = larger share of this subpopulation than in DMSO controls; conditions: 10 µM; 24 h; SM minimal medium; subpopulation (auxotrophy): UM
# In short: as §1
# [8] = tested on: Saccharomyces cerevisiae BY4741 SeMeCo community; assay: z-score of subpopulation abundance vs DMSO median, subpopulation auxotrophic for HL; higher = larger share of this subpopulation than in DMSO controls; conditions: 10 µM; 24 h; SM minimal medium; subpopulation (auxotrophy): HL
# In short: as §1
# [9] = tested on: Saccharomyces cerevisiae BY4741 SeMeCo community; assay: z-score of subpopulation abundance vs DMSO median, subpopulation auxotrophic for HLU; higher = larger share of this subpopulation than in DMSO controls; conditions: 10 µM; 24 h; SM minimal medium; subpopulation (auxotrophy): HLU
# In short: as §1
# [10] = tested on: Saccharomyces cerevisiae BY4741 SeMeCo community; assay: z-score of subpopulation abundance vs DMSO median, subpopulation auxotrophic for HLM; higher = larger share of this subpopulation than in DMSO controls; conditions: 10 µM; 24 h; SM minimal medium; subpopulation (auxotrophy): HLM
# In short: as §1
# [11] = tested on: Saccharomyces cerevisiae BY4741 SeMeCo community; assay: z-score of subpopulation abundance vs DMSO median, subpopulation auxotrophic for HUM; higher = larger share of this subpopulation than in DMSO controls; conditions: 10 µM; 24 h; SM minimal medium; subpopulation (auxotrophy): HUM
# In short: as §1
# [12] = tested on: Saccharomyces cerevisiae BY4741 SeMeCo community; assay: z-score of subpopulation abundance vs DMSO median, subpopulation auxotrophic for LUM; higher = larger share of this subpopulation than in DMSO controls; conditions: 10 µM; 24 h; SM minimal medium; subpopulation (auxotrophy): LUM
# In short: as §1
# [13] = tested on: Saccharomyces cerevisiae BY4741 SeMeCo community; assay: z-score of subpopulation abundance vs DMSO median, subpopulation auxotrophic for HLUM; higher = larger share of this subpopulation than in DMSO controls; conditions: 10 µM; 24 h; SM minimal medium; subpopulation (auxotrophy): HLUM
# In short: as §1
# [14] = tested on: Saccharomyces cerevisiae BY4741 SeMeCo community; assay: z-score of subpopulation abundance vs DMSO median, subpopulation auxotrophic for U; higher = larger share of this subpopulation than in DMSO controls; conditions: 10 µM; 24 h; SM minimal medium; subpopulation (auxotrophy): U
# In short: as §1
# [15] = tested on: Saccharomyces cerevisiae BY4741 SeMeCo community; assay: z-score of subpopulation abundance vs DMSO median, subpopulation auxotrophic for HM; higher = larger share of this subpopulation than in DMSO controls; conditions: 10 µM; 24 h; SM minimal medium; subpopulation (auxotrophy): HM
# In short: as §1
# [16] = tested on: Saccharomyces cerevisiae BY4741 SeMeCo community; assay: z-score of subpopulation abundance vs DMSO median, subpopulation auxotrophic for LM; higher = larger share of this subpopulation than in DMSO controls; conditions: 10 µM; 24 h; SM minimal medium; subpopulation (auxotrophy): LM
# In short: as §1
# [17] = tested on: Saccharomyces cerevisiae BY4741 SeMeCo community; assay: mean cell size (pixel area) (pixels); higher = larger cells; conditions: 10 µM; 24 h; SM minimal medium
# In short: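 A four-plasmid fluorescent Saccharomyces cerevisiae BY4741 community was tested; each plasmid complements one auxotrophy and carries a fluorescent marker. An overnight preculture at OD600 = 1.0 was diluted to OD600 = 0.3, and 70 µl was added to 384-well plates acoustically predosed with drug (final 10 µM) in SM medium for 24 h. Cells were fixed with paraformaldehyde and imaged by automated confocal microscopy, with analysis in Harmony. Mean cell pixel area per well is averaged over 3 replicates. Same SeMeCo high-content imaging drug screen: Selleck FDA-approved drugs at 10 µM, 24 h in SM medium, 384-well plates, 3 replicates.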
SMILES,z-score of prototroph abundance [1],z-score of subpopulation abundance [2],z-score of subpopulation abundance [3],z-score of subpopulation abundance [4],z-score of subpopulation abundance [5],z-score of subpopulation abundance [6],z-score of subpopulation abundance [7],z-score of subpopulation abundance [8],z-score of subpopulation abundance [9],z-score of subpopulation abundance [10],z-score of subpopulation abundance [11],z-score of subpopulation abundance [12],z-score of subpopulation abundance [13],z-score of subpopulation abundance [14],z-score of subpopulation abundance [15],z-score of subpopulation abundance [16],mean cell size [17]
COC1C(O)CC(=O)OC(C)CC=CC=CC(OC2CCC(N(C)C)C(C)O2)C(C)CC(CC=O)C1OC1OC(C)C(OC2CC(C)(O)C(O)C(C)O2)C(N(C)C)C1O (configuration not stated) [Spiramycin],0.08,-0.36,-0.29,-0.16,-0.46,0.31,0.4,0.65,-0.77,0.43,-0.02,-0.43,0.17,,,,
O=C(O)CCC(=O)OC[C@@H](NC(=O)C(Cl)Cl)[C@H](O)c1ccc([N+](=O)[O-])cc1 [Chloramphenicol sodium succinate],-0.62,0.71,2.27,0.42,0.45,-1.04,-0.25,1.46,1.48,0.81,0.13,1.21,0.88,-0.91,0.94,,
CCCSc1ccc2[nH]c(NC(=O)OC)nc2c1 [Albendazole],-0.36,0.54,-0.04,-0.51,0.31,-0.61,,-0.39,0.38,0.74,-0.14,-0.08,0.29,0.62,,0.33,
Cc1cc(O)cc(C)c1Cl [Chloroxylenol],-1.56,0.89,0.85,,0.64,1.05,1.27,,0.24,0.76,,0.54,0.12,0.84,0.32,0.41,12.7 ± 0.17
C[C@@H]1CN(c2c(F)c(N)c3c(=O)c(C(=O)O)cn(C4CC4)c3c2F)C[C@H](C)N1 [Sparfloxacin],0.52,-0.53,0.07,-0.34,-0.36,-0.11,-0.25,,-0.1,-0.79,,-0.41,-0.92,-0.2,-0.01,0.37,12.38 ± 0.094
N[C@@H]1CCCCN(c2c(F)cc3c(=O)c(C(=O)O)cn(C4CC4)c3c2Cl)C1 [Besifloxacin HCl],-0.33,-0.11,0.15,0.1,0.95,,-0.28,-0.33,0.25,0.44,-0.3,-0.19,0.22,0.87,,0.38,
Nc1c2c(nc3ccccc13)CCCC2 [Tacrine hydrochloride hydrate],-0.22,0.5,-0.15,-0.99,0.3,-0.42,0.92,-0.15,0.33,0.56,0.1,,0.45,0,,0.08,
CO[C@H]1C[C@@H]2CC[C@@H](C)[C@@](O)(O2)C(=O)C(=O)N2CCCC[C@H]2C(=O)O[C@H]([C@H](C)C[C@@H]2CC[C@@H](OC(=O)C(C)(CO)CO)[C@H](OC)C2)CC(=O)[C@H](C)/C=C(\C)[C@@H](O)[C@@H](OC)C(=O)[C@H](C)C[C@H](C)/C=C/C=C/C=C/1C,-18.4,-1.76,-0.9,13.5,4.31,28,11.2,15.9,28,21.4,,14.2,31.6,3.43,23.9,5.51,14.17 ± 0.036
CCCCCOc1ccc(-c2ccc(-c3ccc(C(=O)N[C@H]4C[C@@H](O)[C@@H](O)NC(=O)[C@@H]5[C@@H](O)[C@@H](C)CN5C(=O)[C@H]([C@@H](C)O)NC(=O)[C@H]([C@H](O)[C@@H](O)c5ccc(O)cc5)NC(=O)[C@@H]5C[C@@H](O)CN5C(=O)[C@H]([C@@H](C)O)NC4=O)cc3)cc2)cc1,,-11.7,4.48,25,5.21,17.2,1.54,31.2,21.5,42,25.3,9.08,76,0.13,,1.2,
CO/N=C(/C(=O)N[C@@H]1C(=O)N2C(C(=O)OCOC(=O)C(C)(C)C)=C(C)CS[C@H]12)c1csc(N)n1 [Cefetamet pivoxil hydrochloride],,0.7,0.83,1.26,0.94,0.78,,1.33,1.65,1.15,,,0.63,0.3,1.3,0.52,12.46 ± 0.1
Nc1nc(N)c2nc(-c3ccccc3)c(N)nc2n1 [Triamterene],,4.86,3.9,2.44,-7.06,-7.52,,3.45,-3.55,2.07,,-4.47,-1.58,-8.02,3.53,5.63,12.6 ± 0.17
NC(=O)c1cnccn1 [Pyrazinamide],-0.04,0.41,-1.21,-0.45,0.31,-0.29,1.23,,-0.7,-0.57,,-0.08,-0.48,1.27,-0.55,-0.13,12.6 ± 0.23
CN[C@@H]1[C@@H](O)[C@@H](O[C@@H]2[C@@H](O)[C@H](O[C@H]3OC(CN)=CC[C@H]3N)[C@@H](N)C[C@H]2N)OC[C@]1(C)O [Sisomicin sulfate],-0.71,1.6,1.01,-0.72,0.28,,,0.51,0.06,0.84,0.52,1.13,2.37,0.55,,,
CCC[C@@H]1C[C@@H](C(=O)N[C@@H]([C@H]2O[C@H](SC)[C@H](OP(=O)(O)O)[C@@H](O)[C@H]2O)[C@H](C)Cl)N(C)C1 [Clindamycin Phosphate],-0.33,0.65,-0.86,-0.77,0.78,-0.25,,-0.71,-0.85,-0.65,,-0.05,-0.47,0.48,0.11,0.11,12 ± 0.22
CCn1cc(C(=O)O)c(=O)c2cc(F)c(N3CCN(C)CC3)cc21 [Pefloxacin Mesylate Dihydrate],,1.25,-0.36,,-0.04,0.28,0.05,0.3,0.03,0.88,,-0.46,-0.42,0.5,0.71,-0.32,12.7 ± 0.14
